Drawing on article PMC7819943, “Rice protein-binding microarrays: a tool to detect cis-acting elements near promoter regions in rice”, this text covers binding signal for 42 sequences.

The full ranking holds about 68,000 sequences; the median of “fluorescence intensity (a.u.)” is about 9,100, and the highest 2% start at about 16,000. The list comes from a sample in which the highest values are over-represented; it also holds similar and randomly drawn sequences.

In this assay the target is OsWRKY34 (Oryza sativa, UniProt Q0JBA9 1-250). As to the kind of experiment: protein-binding microarray (RPBM); PBS, 2% BSA, 51.3 ng/ul salmon testes DNA, 50 uM zinc acetate, 200 nM TF, 25 C, 1 h; high values mean tight binding. Conditions: protein: recombinant; tags: N-terminal polyhistidine and DsRed monomer fusion (pET32a); label: CyDye5-dUTP incorporated in the synthesized complementary strand; 3' TTTTT single-stranded linker to array surface; dsDNA, one strand shown. Summed up: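 An Axon 4000B scanner gave the binding signal as per-feature fluorescence intensity in arbitrary units. This followed washing of a custom Agilent array that had been incubated for 1 h at 25 °C with 200 nM protein in PBS, 2% BSA, salmon testes DNA and 50 µM zinc acetate. The proteins were transcription factors fused at the N-terminus to polyhistidine and DsRed, expressed in E. coli BL21-CodonPlus and purified on Ni–NTA.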
Sequence of OsWRKY34 (Q0JBA9 entry or part of it): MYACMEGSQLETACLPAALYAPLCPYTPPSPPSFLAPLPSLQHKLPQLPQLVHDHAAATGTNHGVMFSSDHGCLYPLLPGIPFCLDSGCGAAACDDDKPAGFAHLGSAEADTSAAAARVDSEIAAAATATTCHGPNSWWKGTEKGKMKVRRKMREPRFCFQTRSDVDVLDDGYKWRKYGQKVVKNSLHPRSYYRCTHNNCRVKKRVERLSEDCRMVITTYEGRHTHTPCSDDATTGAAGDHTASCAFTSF
On to “TCGCGACCTCTCATCTATCGATCTTTGCATACATATATATCGGAGTCACCTAGTGCAG”, for which the binding signal is 17800 fluorescence intensity (a.u.).

Take “TCTCCTGGTTTTGTGTGTTAGCGCTGTCAGTGTGTGGGTGCGGAGTCACCTAGTGCAG”: the binding signal is 8120 fluorescence intensity (a.u.).

On to “TATTACTTCCTTCGTTTCAAAATGTTTGATACCGTTGACTCGGAGTCACCTAGTGCAG”, for which the binding signal is 12000 fluorescence intensity (a.u.).

“GGGCTGTTGTGTGTGTGTTTTGCGACGTGCCGTGCTGGGCCGGAGTCACCTAGTGCAG”: the binding signal was 8290 fluorescence intensity (a.u.).

Regarding “TCTTTGCAGGTCACTTCCGGGTGCTTCACATTCCGGTTAACGGAGTCACCTAGTGCAG”, the binding signal is 8890 fluorescence intensity (a.u.).

For “CTGGCACTTGGCACTTGGTTAATTCCACTCACTCATCACTCGGAGTCACCTAGTGCAG”, the binding signal is 8260 fluorescence intensity (a.u.).

As to “CCGTCGTGCTGCGCCCTTCAATTTGTTGGTCTCGCTCGCCCGGAGTCACCTAGTGCAG”, the binding signal was 8490 fluorescence intensity (a.u.).

Regarding “GTCGCGCCTGACGCCGCCGTTGCGCCTGCCACCGCCTGTCCGGAGTCACCTAGTGCAG”, the binding signal is 8220 fluorescence intensity (a.u.).

In the case of “AAGGACCCAGCTGTTCGCCACGTGTGCGTGTTGACTTCCACGGAGTCACCTAGTGCAG”, the binding signal is 9780 fluorescence intensity (a.u.).

Regarding “ATGAGTTCCCAACCGCCACTTACATTAAGTACCACACTCCCGGAGTCACCTAGTGCAG”, the binding signal is 8660 fluorescence intensity (a.u.).

On to “TCACCCCGCCGCCGCCATCCAGGCGCCGACGACCTCCCATCGGAGTCACCTAGTGCAG”, for which the binding signal is 8840 fluorescence intensity (a.u.).

For “ATTCTAGTAGTAGTTGTTTATCTTTGTTCTGTTGTTTCTTCGGAGTCACCTAGTGCAG”, the binding signal is 8520 fluorescence intensity (a.u.).

With “CCCGCGGCGGCGGGGTGGAGGCGACGGCGGTGGTGGTGGGCGGAGTCACCTAGTGCAG”, the binding signal is 8590 fluorescence intensity (a.u.).

In the case of “CTAAATTGTATTTCTATATGGACTTTGCTTTTTCTTTTTCCGGAGTCACCTAGTGCAG”, the binding signal is 10900 fluorescence intensity (a.u.).

With “CACTGCTTCTCACCCAACTCGCGCGCGCCATTCCTTGCCTCGGAGTCACCTAGTGCAG”, the binding signal is 11600 fluorescence intensity (a.u.).

Take “CTGGTCAGTTGGTCTTGTGTTTTGGGCTTTTTCGGCCCGTCGGAGTCACCTAGTGCAG”: the binding signal is 12200 fluorescence intensity (a.u.).

Consider “TTCCCCTTGCTCTTGCATTTGCTGCCGCTCTTCGCCTCTTCGGAGTCACCTAGTGCAG”, for which the binding signal was 9270 fluorescence intensity (a.u.).

On to “GGAGTTCGTGGGGACGTTCATCCTCATCTTCTTCGCGACGCGGAGTCACCTAGTGCAG”, for which the binding signal is 9260 fluorescence intensity (a.u.).

Take “CTGAAGATTGGATCTAAACTTTGTATCTAAACACAGCCATCGGAGTCACCTAGTGCAG”: the binding signal was 64300 fluorescence intensity (a.u.).

Consider “GATAGGTTGTGTGTGTGCAGTGTGTGTTTATAAGAGGTGACGGAGTCACCTAGTGCAG”, for which the binding signal was 10200 fluorescence intensity (a.u.).

Turning to “AGGGTGAACAGAAGAAGATGAATCTAACGGGTGGGTCTCACGGAGTCACCTAGTGCAG”, the binding signal is 10800 fluorescence intensity (a.u.).

“TTTTAATCTCATTTTTTTTAACGGTTTTGCTATAATTTTTCGGAGTCACCTAGTGCAG”: the binding signal is 8850 fluorescence intensity (a.u.).

On to “TTCCTAAATATTTACGACGTTGACTTTTTTAAAAATGTTTCGGAGTCACCTAGTGCAG”, for which the binding signal was 20100 fluorescence intensity (a.u.).

Turning to “GGGTGGGTGGGGCGGTGCTTTCCTGGAGATGGGAGAGTGGCGGAGTCACCTAGTGCAG”, the binding signal was 23000 fluorescence intensity (a.u.).

Turning to “ATGGTTTTTCAGGGTTGGATTTATGTGTGGTCAGTTTAAACGGAGTCACCTAGTGCAG”, the binding signal was 12000 fluorescence intensity (a.u.).

Regarding “GCCCGCTGCTATTCTCTCTCATCTTTTATCCTATTAAAATCGGAGTCACCTAGTGCAG”, the binding signal is 13200 fluorescence intensity (a.u.).

For the sequence “AGGGGTGGATGCGCGTGGGCTGGTGGTGGTGGTGGGGATGCGGAGTCACCTAGTGCAG”, the binding signal is 19100 fluorescence intensity (a.u.).

For “TCTCGAGGTTGTTACATTGTACTTGTCGCTAGCTCGTCATCGGAGTCACCTAGTGCAG”, the binding signal is 8400 fluorescence intensity (a.u.).

As to “TACTATTTTTTTCTATAACTATTTATGTCACATGTAAATACGGAGTCACCTAGTGCAG”, the binding signal is 8300 fluorescence intensity (a.u.).

“ACCCACCCACCCACCCGGTCTGTCTCCTAACCCCGGTCGCCGGAGTCACCTAGTGCAG”: the binding signal is 12600 fluorescence intensity (a.u.).

Consider “CTTTCTTATTGACTATTTTATTATTTGAGGTCATTTAGGGCGGAGTCACCTAGTGCAG”, for which the binding signal was 9310 fluorescence intensity (a.u.).

For “TTTGATCTTGTGGTGGTTTGGGTGATCGGTGGCGATGGGGCGGAGTCACCTAGTGCAG”, the binding signal is 11000 fluorescence intensity (a.u.).

“AACTCACTCTCGCGTTCGCGTCGTCTCCGGCCTTTTCTTGCGGAGTCACCTAGTGCAG”: the binding signal was 8870 fluorescence intensity (a.u.).

Regarding “CCATGGCGGGGTGTATTGTTGTTGTATTTGGGGTTCTGGTCGGAGTCACCTAGTGCAG”, the binding signal was 19200 fluorescence intensity (a.u.).

On to “TATAGTAGTATGGGTGGAGATTTATATTTTTCTCTCGATTCGGAGTCACCTAGTGCAG”, for which the binding signal was 8940 fluorescence intensity (a.u.).

In the case of “TCTCTCTCCTTTTGTTGCTTCCATTTCTCGTTCTTGCACGCGGAGTCACCTAGTGCAG”, the binding signal is 10500 fluorescence intensity (a.u.).

As to “GGTGGCGGGGCATCTCGCCGCCGACGGCTCGAGGAGGAAACGGAGTCACCTAGTGCAG”, the binding signal is 18400 fluorescence intensity (a.u.).

For the sequence “ATCTATGTTTTTCTGCGGGCCGGGTTGGTTTGTTTCCTACCGGAGTCACCTAGTGCAG”, the binding signal was 10300 fluorescence intensity (a.u.).

On to “TTTCGTGATTTTCCCCGGTTGGCCACTACTTTTGCGATTTCGGAGTCACCTAGTGCAG”, for which the binding signal is 9570 fluorescence intensity (a.u.).

On to “GCGCCGACTGCCCGTCCGCCCCGTTGCTGCTGTGCGCACTCGGAGTCACCTAGTGCAG”, for which the binding signal was 8290 fluorescence intensity (a.u.).

For the sequence “TAGATGACGCCGTTGATTTTTTTCTCACATATTTGACCATCGGAGTCACCTAGTGCAG”, the binding signal is 10700 fluorescence intensity (a.u.).

“ATATAAGGGATTTTGAGTTTTTGATTGCAACGTTTGACCACGGAGTCACCTAGTGCAG”: the binding signal was 8550 fluorescence intensity (a.u.).
